Assay results published in PubChem BioAssay (NCATS).
Inconclusive results are not listed. Active and inactive are the calls of the source. Calls come from the whole dose curve; as a rule, active = well fitted curve in the direction sought with a large enough effect; inconclusive = small, poorly fitted or top-dose-only effect, or another doubt; inactive = no such curve, though single readings can be large; an effect the other way counts as inactive or inconclusive.

How the values were obtained:
[1] = target: ATP-dependent 6-phosphofructokinase (Trypanosoma brucei brucei) (UniProt O15648); test: qHTS Assay to Find Inhibitors of T. brucei phosphofructokinase: hit validation (AID 492961);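 note: luminescence reports ADP formed as PFK phosphorylates fructose-6-phosphate with ATP; % is set by controls: 0 for no effect and ±100 for the full control effect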
ATP-dependent 6-phosphofructokinase (Trypanosoma brucei brucei), sequence (O15648 whole entry, looked up): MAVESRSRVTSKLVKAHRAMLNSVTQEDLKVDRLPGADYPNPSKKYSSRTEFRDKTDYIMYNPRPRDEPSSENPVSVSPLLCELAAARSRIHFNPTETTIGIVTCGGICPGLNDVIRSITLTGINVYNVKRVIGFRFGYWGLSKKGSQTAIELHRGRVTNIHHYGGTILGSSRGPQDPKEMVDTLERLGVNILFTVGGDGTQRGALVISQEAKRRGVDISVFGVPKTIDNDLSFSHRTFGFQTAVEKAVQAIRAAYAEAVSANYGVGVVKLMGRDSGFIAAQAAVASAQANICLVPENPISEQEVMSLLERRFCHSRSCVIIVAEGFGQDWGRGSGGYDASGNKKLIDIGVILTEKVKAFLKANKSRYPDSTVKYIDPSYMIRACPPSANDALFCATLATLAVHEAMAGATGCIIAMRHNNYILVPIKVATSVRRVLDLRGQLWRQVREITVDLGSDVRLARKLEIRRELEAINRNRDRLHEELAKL
Summary of the method: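 Measures ADP output of PFK (1.25 nM) at 0.1 mM ATP, 0.5 mM F6P, pH 8.0 TEA buffer with 5 mM MgCl2. No-enzyme wells define full inhibition; uninhibited enzyme wells define zero.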

[2] = qHTS profiling for inhibitors of Plasmodium falciparum proliferation (AID 504749); note: potency is the fitted concentration of half-maximal effect;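 for activity, negative = inhibition: 0% = DMSO vehicle and full inhibition = artemisinin control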; for all read-outs here: nearly all actives have a fitted effect of over 60% in size; details: P. falciparum in erythrocytes, SYBR Green DNA, 72 h; for activity, negative = inhibition: at 28.7 µM (top of the series)
Summary of the method: (§1)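 In a 72 h erythrocytic culture (37 C, humidified, 5% CO2) at 2.5% hematocrit and 0.3% starting parasitemia, compounds were tested; SYBR Green I in detergent lysis buffer stained parasite DNA overnight.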

[3] = system: 3D7; test: as above; details: P. falciparum in erythrocytes, SYBR Green DNA, 72 h; series mostly up to 28.7 µM
Summary of the method: as §1

[4] = system: AA1029; test: as above; details: P. falciparum in erythrocytes, SYBR Green DNA, 72 h; series mostly up to 28.7 µM
Summary of the method: as §1

[5] = system: AS120; test: as above; details: P. falciparum in erythrocytes, SYBR Green DNA, 72 h; series mostly up to 28.7 µM
Summary of the method: as §1

[6] = system: ATS189; test: as above; details: P. falciparum in erythrocytes, SYBR Green DNA, 72 h; series mostly up to 28.7 µM
Summary of the method: as §1

[7] = system: CP185; test: as above; details: P. falciparum in erythrocytes, SYBR Green DNA, 72 h; series mostly up to 28.7 µM
Summary of the method: as §1

[8] = system: CP191; test: as above; details: P. falciparum in erythrocytes, SYBR Green DNA, 72 h; series mostly up to 28.7 µM
Summary of the method: as §1

[9] = system: CP194; test: as above; details: P. falciparum in erythrocytes, SYBR Green DNA, 72 h; series mostly up to 28.7 µM
Summary of the method: as §1

[10] = system: CP217; test: as above; details: P. falciparum in erythrocytes, SYBR Green DNA, 72 h; series mostly up to 28.7 µM
Summary of the method: as §1

[11] = system: CP237; test: as above; details: P. falciparum in erythrocytes, SYBR Green DNA, 72 h; series mostly up to 28.7 µM
Summary of the method: as §1

[12] = system: CP238; test: as above; details: P. falciparum in erythrocytes, SYBR Green DNA, 72 h; series mostly up to 28.7 µM
Summary of the method: as §1

[13] = system: CP252; test: as above; details: P. falciparum in erythrocytes, SYBR Green DNA, 72 h; series mostly up to 28.7 µM
Summary of the method: as §1

[14] = system: CP265; test: as above; details: P. falciparum in erythrocytes, SYBR Green DNA, 72 h; series mostly up to 28.7 µM
Summary of the method: as §1

[15] = system: CP286; test: as above; details: P. falciparum in erythrocytes, SYBR Green DNA, 72 h; series mostly up to 28.7 µM
Summary of the method: as §1

[16] = system: DFO2036; test: as above; details: P. falciparum in erythrocytes, SYBR Green DNA, 72 h; series mostly up to 28.7 µM
Summary of the method: as §1

[17] = system: DIV30; test: as above; details: P. falciparum in erythrocytes, SYBR Green DNA, 72 h; series mostly up to 28.7 µM
Summary of the method: as §1

[18] = system: Dd2; test: as above; details: P. falciparum in erythrocytes, SYBR Green DNA, 72 h; series mostly up to 28.7 µM
Summary of the method: as §1

[19] = system: N140; test: as above; details: P. falciparum in erythrocytes, SYBR Green DNA, 72 h; series mostly up to 28.7 µM
Summary of the method: as §1

[20] = system: P94_40; test: as above; details: P. falciparum in erythrocytes, SYBR Green DNA, 72 h; series mostly up to 28.7 µM
Summary of the method: as §1

CCC(C(=O)O)C1OC(C(C)C(O)C(C)C(=O)C(CC)C2OC3(C=CC(O)C4(CCC(C)(C5CCC(O)(CC)C(C)O5)O4)O3)C(C)CC2C)C(C)CC1C (stereo not given)
active: Potency ([2]; parasite line A) 141 nM | Potency ([2]; parasite line B) 158 nM | Potency [3] 100 nM | Potency [4] 158 nM | Potency [5] 79.4 nM | Potency [6] 158 nM | Potency [7] 224 nM | Potency [8] 100 nM | Potency [9] 75.7 nM | Potency [10] 178 nM | Potency [11] 56.2 nM | Potency [12] 199 nM | Potency [13] 141 nM | Potency [14] 224 nM | Potency [15] 141 nM | Potency [16] 126 nM | Potency [17] 67.5 nM | Potency [18] 100 nM | Potency [19] 141 nM | Potency [20] 70.8 nM
inactive: Potency [1]

CO/N=C(/C(=O)N[C@@H]1C(=O)N2C(C(=O)O)=C(CSc3nc(C)c(CC(=O)O)s3)CS[C@H]12)c1csc(N)n1
inactive: Potency [1] | activity, negative = inhibition ([2]; parasite line A) 5.91% | activity, negative = inhibition ([2]; parasite line B) 4.95% | Potency [3] | Potency [4] | Potency [5] | Potency [6] | Potency [7] | Potency [8] | Potency [9] | Potency [10] | Potency [11] | Potency [12] | Potency [13] | Potency [14] | Potency [15] | Potency [16] | Potency [17] | Potency [18] | Potency [19] | Potency [20]

O=C1[C@@H]2C[C@@H]3C[C@H]1C[C@@](O)(C3)C2
inactive: Potency [1] | activity, negative = inhibition ([2]; parasite line A) -0.632% | activity, negative = inhibition ([2]; parasite line B) 11.7% | Potency [3] | Potency [4] | Potency [5] | Potency [6] | Potency [7] | Potency [8] | Potency [9] | Potency [10] | Potency [11] | Potency [12] | Potency [13] | Potency [14] | Potency [15] | Potency [16] | Potency [17] | Potency [18] | Potency [19] | Potency [20]

CC(C)C[C@@H](NC(=O)[C@@H](Cc1ccccc1)NC(=O)c1cnccn1)B(O)O
inactive: Potency [1]
active: Potency ([2]; parasite line A) 79.4 nM | Potency ([2]; parasite line B) 79.4 nM | Potency [3] 112 nM | Potency [4] 112 nM | Potency [5] 100 nM | Potency [6] 112 nM | Potency [7] 112 nM | Potency [8] 100 nM | Potency [9] 426 nM | Potency [10] 112 nM | Potency [11] 89.1 nM | Potency [12] 89.1 nM | Potency [13] 89.1 nM | Potency [14] 141 nM | Potency [15] 89.1 nM | Potency [16] 112 nM | Potency [17] 338 nM | Potency [18] 112 nM | Potency [19] 100 nM | Potency [20] 126 nM

C=C1[C@@H]2CC[C@H](C2)C1(C)C
inactive: Potency [1] | activity, negative = inhibition ([2]; parasite line A) 10.4% | activity, negative = inhibition ([2]; parasite line B) -2.91% | Potency [3] | Potency [4] | Potency [5] | Potency [6] | Potency [7] | Potency [8] | Potency [9] | Potency [10] | Potency [11] | Potency [12] | Potency [13] | Potency [14] | Potency [15] | Potency [16] | Potency [17] | Potency [18] | Potency [19] | Potency [20]

OCCOC[C@H]1O[C@H](OCCO)[C@H](OCCO)[C@@H](OCCO)[C@@H]1OCCO (tested in a mixture with another compound)
inactive: Potency [1] | activity, negative = inhibition ([2]; parasite line A) 3.32% | activity, negative = inhibition ([2]; parasite line B) 1.14% | Potency [3] | Potency [4] | Potency [5] | Potency [6] | Potency [7] | Potency [8] | Potency [9] | Potency [10] | Potency [11] | Potency [12] | Potency [13] | Potency [14] | Potency [15] | Potency [16] | Potency [17] | Potency [18] | Potency [19] | Potency [20]

C=NC(C(=O)NC1C(=O)N2C1SC(C)(C)C2C(=O)O)c1ccccc1 (stereo not given)
inactive: Potency [1] | activity, negative = inhibition ([2]; parasite line A) 7.65% | activity, negative = inhibition ([2]; parasite line B) -6.25% | Potency [3] | Potency [4] | Potency [5] | Potency [6] | Potency [7] | Potency [8] | Potency [9] | Potency [10] | Potency [11] | Potency [12] | Potency [13] | Potency [14] | Potency [15] | Potency [16] | Potency [17] | Potency [18] | Potency [19] | Potency [20]

O=C(OC[C@@H]1O[C@@](O)(COC(=O)c2cccnc2)[C@H](OC(=O)c2cccnc2)[C@H]1OC(=O)c1cccnc1)c1cccnc1
inactive: Potency [1] | activity, negative = inhibition ([2]; parasite line A) 18.2% | activity, negative = inhibition ([2]; parasite line B) -0.864% | Potency [3] | Potency [4] | Potency [5] | Potency [6] | Potency [7] | Potency [8] | Potency [9] | Potency [10] | Potency [11] | Potency [12] | Potency [13] | Potency [14] | Potency [15] | Potency [16] | Potency [17] | Potency [18] | Potency [19] | Potency [20]

CC[C@@]1(O)C[C@H](O[C@H]2C[C@@H](N(C)C)[C@@H](O[C@H]3C[C@@H](O)[C@@H](O[C@H]4CCC(=O)[C@@H](C)O4)[C@@H](C)O3)[C@@H](C)O2)c2c(cc3c(c2O)C(=O)c2c(O)cccc2C3=O)[C@H]1C(=O)OC
active: Potency ([2]; parasite line A) 141 nM | Potency ([2]; parasite line B) 199 nM | Potency [3] 126 nM | Potency [4] 199 nM | Potency [5] 100 nM | Potency [6] 355 nM | Potency [7] 251 nM | Potency [8] 199 nM | Potency [9] 953 nM | Potency [10] 251 nM | Potency [11] 35.5 nM | Potency [12] 178 nM | Potency [13] 224 nM | Potency [14] 224 nM | Potency [15] 39.8 nM | Potency [16] 178 nM | Potency [17] 953 nM | Potency [18] 89.1 nM | Potency [19] 178 nM | Potency [20] 158 nM
inactive: Potency [1]

CNC(=O)C(N)CSC(C)C1=C(C)c2cc3[n-]c(cc4nc(cc5[n-]c(cc1n2)c(C)c5CCC(=O)O)C(CCC(=O)O)=C4C)c(C)c3C(C)SCC(N)C(=O)NC.[Fe+2] (stereo not given)
inactive: Potency [1] | activity, negative = inhibition ([2]; parasite line A) 8.98% | activity, negative = inhibition ([2]; parasite line B) -1.36% | Potency [3] | Potency [4] | Potency [5] | Potency [6] | Potency [7] | Potency [8] | Potency [9] | Potency [10] | Potency [11] | Potency [12] | Potency [13] | Potency [14] | Potency [15] | Potency [16] | Potency [17] | Potency [18] | Potency [19] | Potency [20]
